Source: PubChem
Pf growth 96h – P. falciparum growth inhibition at 96 hours; P. falciparum luciferase reporter growth, 96 h; Potency, µM (highest dose often 28.7 µM), for the others: at the top dose activity change, negative = inhibition, most hits filed as inhibitors; 320,000 tested, 6.9% active; AID 504834; note: potency is the fitted concentration of half-maximal effect; % is set by controls: 0 for no effect and ±100 for the full control effect
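Plates of compound plus infected erythrocytes (2% hematocrit, 0.05% parasitemia final) incubate 96 hours, 37 C, 5% CO2. Detection reagent added; reduced luminescence from the parasites' luciferase reporter flags inhibition.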
Sm TGR block – S. mansoni TGR enzyme inhibition; 360,000 tested, 3% active; Q962Y6; purified TGR, DTNB reduction, TNB absorbance 405 nm; Potency, µM (top dose mostly 114 µM), inactives show at the highest dose activity change, negative = inhibition, most hits filed as inhibitors; AID 485364; note: potency is the fitted concentration of half-maximal effect; % is set by controls: 0 for no effect and ±100 for the full control effect; nearly all actives have a fitted effect of over 60% in size
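Kinetic colorimetric format: TGR-catalysed, NADPH-driven DTNB reduction monitored via TNB absorbance. Enzyme dispensed at 20 nM; compound exposure 15 min at room temperature before reaction start.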
Pf growth 48h – inhibits P. falciparum growth in the first generation, 48 h; AID 504832; 310,000 tested, 5.9% active; Potency, µM (top dose mostly 28.7 µM), for inactives: at the highest dose activity change, negative = inhibition, actives largely listed as inhibitors; P. falciparum luciferase growth in erythrocytes, 48 h; note: potency is the fitted concentration of half-maximal effect; % is set by controls: 0 for no effect and ±100 for the full control effect
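Luminescence readout; reporter = integrated firefly luciferase in P. falciparum. RBC culture at 2% hematocrit, 0.1% parasitemia final, 37 C/5% CO2; decreased signal taken as growth inhibition.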
HCMV antiviral – human cytomegalovirus inhibition; HFF cells, HCMV-luciferase reporter, 72 h; active compounds read low; activity change, negative = inhibition, % at 57.5 µM; 410,000 tested, 4.5% active; AID 1259415; in the data active = activity change below about -60%; inconclusive = no clear call, values can overlap the other calls; inactive = above about -39%; note: % is set by controls: 0 for no effect and ±100 for the full control effect
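Luciferase read-out from HCMV-luciferase-infected HFFs (MOI 1 PFU/cell) 72 h post infection at 37C; compounds added after 16 h cell attachment; activity normalized between buffer-only basal and Salinomycin (10uM) inhibitor controls.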
SARS PLP yeast – SARS-CoV PLP inhibition in yeast; AID 485353; 330,000 tested, 0.19% active; Potency, µM (series often up to 32.9 µM), without a hit: at the top dose activity, positive = growth rescue, hits mostly activators; S. cerevisiae expressing SARS-CoV PLpro, growth rescue; calls by dose curve; note: potency is the fitted concentration of half-maximal effect; 0% is about no effect; nearly all actives have a fitted effect of over 55% in size
HCV inh – inhibitors of hepatitis C virus infection; Huh7.5.1 HCVcc-Cre infection, luciferase reporter, 44 h; Potency, µM (highest dose often 41.8 µM), without a hit: at the top dose activity change, negative = inhibition, usual class: inhibitors; 340,000 tested, 3.4% active; AID 651820; note: potency is the fitted concentration of half-maximal effect; % is set by controls: 0 for no effect and ±100 for the full control effect
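Infectious HCV cell culture screen: compound-treated cells (1,000/well, pre-plated 4 h) are infected with HCVcc-Cre at roughly 0.5 moi and grown 44 h. Infection is quantified by luciferase signal after 15 min substrate incubation at room temperature.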
Active calls of the source: *; i = inactive; ? = inconclusive; . = no result shown; [ ] = dose if it differs, or a comment. Sampled rows, rich in hits. Any-hit rate of the full collection: about 15%. Unless noted, calls come from the whole dose curve; as a rule, active = well fitted curve in the direction sought with a large enough effect; inconclusive = small, poorly fitted or top-dose-only effect, or another doubt; inactive = no such curve, though single readings can be large; an effect the other way counts as inactive or inconclusive.

SMILES	Pf growth 96h	Sm TGR block	Pf growth 48h	HCMV antiviral	SARS PLP yeast	HCV inh
Cc1ccc(NC(=O)CC2Sc3ccccc3NC2=O)c(C)c1 (configuration not stated)	.	-1%	.	-14	.	.
Cc1ccc(CN(C)C(=O)c2cc(COc3ccc(F)cc3Cl)on2)o1	25%	25µM*	0.093µM*	-7	-3%	-8%
COc1ccc(C2SCCN2C(=S)Nc2cccc(C(F)(F)F)c2)cc1 (configuration not stated)	9.3µM*	-2%	2.3µM*	33	-19%	30%
O=C1CCCc2nc(N3CCN(c4ccccc4)CC3)ncc21	-11%	6%	29%	-9	1%	16%
CCOC(=O)Cn1nc(C)c(NC(=O)c2ccc(Cl)c([N+](=O)[O-])c2)c1C	7%	17%	-11%	41	-5%	-10%
COc1cc(-c2nc(C(N)=O)c3c(n2)n(-c2cccc(C)c2)c(=O)n3C)cc(OC)c1OC	.	0%	.	2	.	.
COc1ccc(Cl)cc1N(C)C(=O)Cn1cnc2sc(C)c(S(=O)(=O)N3CCN(c4ncccn4)CC3)c2c1=O	.	-3%	.	19	.	.
Cc1ccc(CCNC(=O)c2ccc(CSCc3ccc(C)cc3)o2)cc1	.	-6%	.	-27	.	.
CCN1CCN(C(=O)c2ccc3c(Cl)c4c(nc3c2)CCCC4)CC1	-29%	-21%	?	?	-9%	?
CC[C@]12c3[nH]c4ccc(Cl)cc4c3CCN1C(=O)[C@@H](CC(=O)NCc1cccc(C(F)(F)F)c1)C[C@@H]2C(=O)N1CCN(C(=O)C2CC2)CC1	.	.	.	-20	-11%	35µM*
CCOC(=O)/C=C/[C@H](CC(C)C)NC(=O)C(F)(F)F	.	.	.	-19	.	.
CCCC[C@@H]1CNC(=O)C(=O)N1CCCCC1CCCCC1	.	.	.	-2	.	.
CCOc1ncccc1C(=O)Nc1cc(S(=O)(=O)N2CCCCC2)ccc1Cl	0.83µM*	-2%	?	?	2%	14%
CC(C)c1ccc(-c2nc3ccccc3s2)cc1	?	13%	-67%	-95*	-1%	1%
CCCCOc1ccc(C(=O)NNC(=O)C2C3C=CC(C3)C2C(=O)O)cc1 (configuration not stated)	0%	-11%	-4%	-60*	8%	-13%
COc1cc(NCc2ccccc2O)c2ncccc2c1	?	-2%	?	18	-3%	-21%
COc1cc(NC(=O)c2noc3c2CC(C(C)(C)C)CC3)cc(OC)c1OC (configuration not stated)	.	9%	.	-35	.	.
COc1cc(NCCCCCCCN)c2ncccc2c1	3.7µM*	-16%	2.6µM*	.	8%	-1%
Cc1ccc(C)c(NC(=O)CSc2nnc(CSc3nc(C)cc(C)n3)n2Cc2ccco2)c1	.	-66%	?	26	4%	-29%
O=C(CC1OC(=O)c2ccccc21)Nc1ccc(Cl)c(S(=O)(=O)N2CCCCC2)c1 (configuration not stated)	4%	-24%	-24%	-34	.	?
O=C(CSc1nnc(-c2ccco2)n1Cc1ccccc1)c1ccccc1	?	45µM*	14%	21	4%	-20%
COc1ccc([C@H]2N[C@]3(CCCN(Cc4ccc(C)cc4)C3=O)[C@H]3C(=O)N(Cc4ccccc4)C(=O)[C@@H]23)cc1	.	.	.	15	.	.
Nc1ccc(S(=O)(=O)N2CCC(Cc3ccccc3)CC2)cc1	0%	1%	.	8	10%	15%
O=S(=O)(NCCN1CCOCC1)c1cc(Cl)ccc1Cl	6.6µM*	6%	2%	7	11%	16%
CC(C)n1ncc2c(C(=O)N3CCN(Cc4ccc(Br)s4)CC3)cc(C3CC3)nc21	12µM*	-28%	4.1µM*	-24	3%[6.58 µM]	10µM*
SMILES	Pf growth 96h	Sm TGR block	Pf growth 48h	HCMV antiviral	SARS PLP yeast	HCV inh
COc1ccc(-n2c(SCC(N)=O)nc3sc4c(c3c2=O)CCC4)cc1	-5%	12%	7%	1	0%	10µM*
O=C(CSc1nc(=O)n(CCCN2CCOCC2)c2c1CCCC2)Nc1ccc(F)cc1	-12%	-1%	0%	-12	3%	-4%
FC(F)(F)c1cc(C(F)(F)F)c2ccc(N/N=C/c3ccccc3)nc2n1	0.47µM*	-12%	36%	18	-1%	3%
CC(=O)c1cccc(-c2ccnc3c2CC(C(=O)NCC2CCOCC2)O3)c1 (configuration not stated)	.	.	.	-32	.	.
COc1cc2c(cc1OC)C(=O)Cc1ccc3c(c1CN(C)CC2)OCO3	?	3%	9.3µM*	48	0%	23%
CC(=O)Nc1c(C(=O)Nc2ccccc2F)oc2ccccc12	.	4%	.	5	.	.
CCOC(=O)c1cccc(NC(=O)CSc2nnc(COc3ccccc3C)o2)c1	7.4µM*	6%	0%	-38	-2%	14%
CCOc1ccccc1NS(=O)(=O)c1c(C(=O)OC)sc2cccc(F)c12	.	0%	.	25	.	.
CCCCC(=O)OCC(=O)[C@]1(O)Cc2c(O)c3c(c(O)c2[C@H](OC2CC(NC(=O)C(F)(F)F)C(O)C(C)O2)C1)C(=O)c1c(OC)cccc1C3=O (some centres not stated)	2.4µM*	.	3.4µM*	.	.	.
CCc1ccc(Cn2c(CNS(=O)(=O)c3ccc([N+](=O)[O-])cc3)nc3cccnc32)cc1	.	7%	.	13	.	.
COc1ccc2[nH]c(=O)c(CN(C(=O)c3cccc(Cl)c3)c3cccc(C)c3)cc2c1	.	-1%	.	-9	.	.
CC(=O)NC(c1ccco1)c1cc(F)c2cccnc2c1O (configuration not stated)	?	?	4.1µM*	-67*	9%	.
CN(c1cccc(NC(=O)CN(c2ccc(C34CC5CC(CC(C5)C3)C4)cc2)S(C)(=O)=O)c1)S(C)(=O)=O	17µM*	8%	?	.	-1%	?
O=C(c1cc(-c2ccco2)on1)N1CCN(C(c2ccccc2)c2ccccc2)CC1	25%	-19%	12µM*	-104*	-13%	2.5µM*
c1ccc2c(CCNc3ncnc4nc[nH]c34)cccc2c1	23%	0%	33%	-35	-1%	11µM*
Brc1ccc(-c2cnnc(N3CCCC3)n2)cc1	?	0%	3.3µM*	-34	-16%	-20%
